ALDH1A1 inh – qHTS Assay for Inhibitors of Aldehyde Dehydrogenase 1 (ALDH1A1) | Potency, µM (series often up to 75.3 µM), without a hit: at the highest dose activity, negative = inhibition, usual class: inhibitors | Aldehyde dehydrogenase 1A1 (Homo sapiens), P00352 | Purified ALDH1A1, NADH fluorescence, propionaldehyde substrate | 220,000 tested, 7.3% active;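 also: potency is read from the fitted curve at half-maximal effect; plate controls were no enzyme wells and a reference inhibitor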
Target sequence (P00352 whole entry, looked up): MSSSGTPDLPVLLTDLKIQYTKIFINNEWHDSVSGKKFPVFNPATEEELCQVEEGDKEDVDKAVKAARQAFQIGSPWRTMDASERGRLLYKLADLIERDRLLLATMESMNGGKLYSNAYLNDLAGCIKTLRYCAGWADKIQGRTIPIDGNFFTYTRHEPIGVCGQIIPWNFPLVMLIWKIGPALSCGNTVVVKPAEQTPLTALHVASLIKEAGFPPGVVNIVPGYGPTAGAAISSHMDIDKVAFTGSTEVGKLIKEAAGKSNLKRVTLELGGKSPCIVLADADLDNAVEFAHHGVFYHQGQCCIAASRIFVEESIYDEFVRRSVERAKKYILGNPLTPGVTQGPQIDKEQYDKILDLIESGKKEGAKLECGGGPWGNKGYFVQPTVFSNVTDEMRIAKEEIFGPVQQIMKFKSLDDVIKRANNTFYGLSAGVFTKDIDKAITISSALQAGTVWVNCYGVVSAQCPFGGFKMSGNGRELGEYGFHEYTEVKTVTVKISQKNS
HPGD inh – qHTS Assay for Inhibitors of HPGD (15-Hydroxyprostaglandin Dehydrogenase). purified HPGD, NADH fluorescence kinetic, PGE2 substrate. Potency, µM, for inactives: top-dose activity change, negative = inhibition, hits mostly inhibitors. AID 894, 2007. 150,000 tested, 4.3% active; also: potency is read from the fitted curve at half-maximal effect
Target sequence (P15428 whole entry, looked up): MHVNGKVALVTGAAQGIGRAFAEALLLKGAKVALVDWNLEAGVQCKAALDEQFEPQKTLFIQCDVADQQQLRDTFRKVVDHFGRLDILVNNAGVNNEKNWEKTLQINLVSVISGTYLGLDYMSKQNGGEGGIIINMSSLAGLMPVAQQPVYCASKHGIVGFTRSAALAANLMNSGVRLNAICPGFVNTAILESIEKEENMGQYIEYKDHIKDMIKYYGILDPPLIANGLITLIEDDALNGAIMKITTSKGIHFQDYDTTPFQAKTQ
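20 nM HPGD preincubated 15 min at room temperature with compound in 50 mM Tris-HCl pH 8, 0.01% Tween 20. Started with 1 mM NAD+ and 30 uM prostaglandin E2; NADH fluorescence (360/450 nm) read 5 times over 30-s intervals, last minus first.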
12-hLO inh – qHTS Assay for Inhibitors of 12-hLO (12-human lipoxygenase); Polyunsaturated fatty acid lipoxygenase ALOX12 (Homo sapiens), P18054; purified 12-hLO, xylenol orange hydroperoxide absorbance; Potency, µM (doses to about 57.1 µM), without a hit: at the highest dose activity change, negative = inhibition, hits mostly inhibitors; 150,000 tested, 0.12% active; active = well fitted inhibition curve with a large enough effect; inconclusive = small, poorly fitted or top-dose-only effect; also: potency is read from the fitted curve at half-maximal effect; nearly all actives have a fitted effect of over 55% in size
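Lipoxygenase turnover measured by absorbance at 573 and 405 nm after Fe-XO development. Human 12hLO 150 nM, arachidonate 40 uM, pH 7.0 Hepes buffer with detergent; 15 min compound preincubation, 30 min reaction.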
Lamin A splicing – qHTS Assay for Modulators of Lamin A Splicing. HeLa LMNA splicing GFP/RFP minigene ratio, 48 h. Potency, µM (series often up to 46.1 µM), for the others: top-dose ratio change, negative = inhibition, usual class: inhibitors. 200,000 tested, 0.01% active; active = well fitted inhibition curve with a large enough effect in the signal ratio, with a control signal flat, not every such curve was filed as active; inconclusive = small, poorly fitted or top-dose-only effect, or effect the other way, or a change in a side signal; the % refers to the signal ratio; also: potency is read from the fitted curve at half-maximal effect
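S3 HeLa cells stably expressing lamin A-EGFP splicing minigene plus DsRed2, 600 cells/well, 48 h compound exposure at 37C. Laser-scanning cytometry; analysed as GFP (500-530 nm)/RFP (575-640 nm) total intensity ratio; 0.5% DMSO vehicle.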
PNC inhibitor – High Content Assay for Compounds that inhibit the Assembly of the Perinucleolar Compartment; activity change (PNC), negative = inhibition, % at 10 µM; 140,000 tested, 3.1% active; PC3M PTB-GFP, PNC prevalence imaging, 16 h; active compounds read low;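 active = readout at or below -70, meaning at least 70% loss of cells showing the perinucleolar compartment, a nuclear body marking cancer cells; inconclusive = readout between -30 and a set limit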;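 also: plate controls were DMSO wells for no effect and camptothecin positive control wells for full effect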
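PC3M cells stably expressing PTB-GFP, 750–1000 cells/well, treated 16 h at 37 °C with compound (23 nl of library stock), in duplicate. After paraformaldehyde fixation and Hoechst stain, imaged at 20x; PNC prevalence scored by image analysis.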
Starred values were filed as active, the others as inactive; ? = inconclusive; · = not tested or not shown; [ ] = another dose, or the depositor's remark. A selection: hits, their analogues and other compounds. The true share with any hit is near 10%. Unless noted, calls follow the shape of the dose curve; as a rule, active = well fitted inhibition curve with a large enough effect (not every such curve was filed as active); inconclusive = small, poorly fitted or top-dose-only effect, or another doubt; inactive = no such curve, though single readings can be large or run the other way. Unless noted, % is scaled to controls: 0 for no effect and ±100 for the full control effect.

SMILES | ALDH1A1 inh | HPGD inh | 12-hLO inh | Lamin A splicing | PNC inhibitor
COc1ccc(CC(NC(C)=O)C(=O)NC2CCN(c3ncccc3[N+](=O)[O-])CC2)cc1 (configuration not stated) | 6.31µM* | · | · | -17.9%[46 µM] | ·
Cc1cc(C)nc(Nc2n[nH]c(-c3ccccc3Br)n2)n1 | ? | -7.5% | 3.8% | -1.4% | ?
Cn1c(=O)n(C)c2cc(NS(=O)(=O)c3ccc4c(c3)CCCC4)ccc21 | 1µM* | -2.1% | ? | ? | -22.5
Cc1noc(C)c1-c1nc(N2CCN(C)CC2)c2ccccc2n1 | 9.0% | · | · | ? | ·
CCS(=O)(=O)Nc1ccc(C(=O)OC)cc1 | -0.6% | 14.1µM* | -3.6% | 3.4% | 0.0
Cc1noc(NS(=O)(=O)c2ccc(NC(=O)CSc3nc4c(cc3C#N)CCCCC4)cc2)c1C | -4.1% | 28.2µM* | -7.9% | 11.4% | 0.7
CCC1=C2CC[C@H]3C(=O)N(C)C(=O)[C@H]3[C@H]2[C@@]2(Cc3ccccc3)C(=NCC3CC3)OC(=O)N2C1=O | ? | -4.6% | -1.3% | · | ·
CCN(CC)c1ccc(C(=O)NCc2nc3cccnc3n2Cc2ccc(C)cc2)cc1 | · | · | · | 15.3%[46 µM] | ·
O=C1CC(N2CCC(c3nc4ccccc4o3)CC2)C(=O)N1c1ccc(Cl)c(C(F)(F)F)c1 (configuration not stated) | 8.91µM* | 20µM* | -16.5% | ? | 13.7
O=C(Nc1ccccc1Cl)N1CCn2c(nc3ccccc32)C1 | -36.7% | -14.1% | 2.6% | 1.9% | -110.7*
Cc1cc(C(=O)NCc2cccs2)cs1 | 2.3% | 28.2µM* | 3.6% | 15.6% | -8.3
COc1ccc(NS(=O)(=O)c2cc(C)ccc2OC)cc1OC | 10.3% | -3.4% | -4.2% | -20.1% | 20.1
c1ccc2c(c1)OCC(c1csc3ncnc(N4CCOCC4)c13)O2 (configuration not stated) | -1.1% | -4.9% | -4.9% | ? | -20.9
N#CCCn1c(=O)cnc2cnc(Nc3ccccc3)nc21 | -9.1% | -19.9% | -1.6% | · | ·
Fc1cccc(-c2csc(-c3ccno3)n2)c1 | 22.4µM* | · | · | · | ·
O=C(Nc1cccnc1)/C(N=Nc1cccnc1)=C(\O)c1ccccc1 | 1.41µM* | -26.0% | -3.8% | -11.2% | -29.1
CCC1=C2CC[C@H]3C(=O)N(C)C(=O)[C@H]3[C@H]2[C@@]2(C)C(=NCc3ccccc3)OC(=O)N2C1=O | 3.2% | 1.3% | -3.6% | · | ·
Cc1cc(C)c(S(=O)(=O)OC[C@H]2C=CC[C@@H](CCC[C@H]3O[C@H](C(=O)OC(C)C)CC[C@@H]3C)O2)c(C)c1 | -14.0% | -2.6% | · | · | ·
O=C(NNC1=NCCCCC1)c1ccccc1 | 5.8% | 14.1µM* | 0.5% | -2.4% | 16.8
CC(C)C[C@@H](CC(=O)N[C@@H](CCCN)CC(=O)N[C@@H]1CCNC[C@H]1C(=O)N[C@H](CC(=O)N[C@@H](CCC(=O)O)CC(=O)O)Cc1ccccc1)NC(=O)[C@@H]1CNCC[C@H]1N | -6.5% | -4.6% | -3.2% | · | ·
COc1ccc2c(C(=O)CN3CCSCC3)c[nH]c2c1 | 28.2µM* | · | · | · | ·
COc1ncc2nc(CCc3ccccc3)c(=O)n(Cc3cccs3)c2n1 | -18.3% | -13.1% | -8.4% | · | ·
CCCCCc1c(C)nc(N2CCc3ccccc3C2)[nH]c1=O | 9.5% | -20.1% | 3.5% | 9.2% | -116.6*
COc1ccc(OCC(O)CN2C(=O)c3ccccc3S2(=O)=O)cc1 (configuration not stated) | ? | -12.1% | 0.5% | 0.4% | -83.4*
Cc1cc(-c2ccccc2)nc(N2CCC(C(=O)NC(C)C)CC2)n1 | 0.6% | ? | -5.8% | 11.1% | -99.6*
SMILES | ALDH1A1 inh | HPGD inh | 12-hLO inh | Lamin A splicing | PNC inhibitor
Cc1nnc(NC(=O)CSCc2cc(=O)c3ccccc3[nH]2)s1 | · | · | · | -1.5%[46 µM] | ·
COC(=O)c1ccc(NC(=O)CSc2nnnn2C2CCCCC2)cc1 | -2.0% | -20.4% | 10.6% | -8.4% | 209.9
CCC(C)(C)OC | ? | -8.1% | 1.0% | · | ·
CCOC(=O)c1sc(=S)n(C)c1NC(=O)c1ccccc1 | 3.55µM* | 8.91µM* | -1.9% | -5.8% | ?
NC(=O)C1(N2CCCCC2)CCN(CC(=O)Nc2ccccc2-c2ccccc2)CC1 | 3.98µM* | -1.4% | -7.7% | -10.4% | ?
O=C(NCC(c1ccc2c(c1)OCO2)N1CCOCC1)c1c(F)cccc1F (configuration not stated) | · | · | · | -0.7%[46 µM] | ·
COC(=O)c1cccc(NC(=O)NC23CC4CC(CC(C4)C2)C3)c1 | 31.6µM* | ? | -3.5% | 10.2% | ?
O=c1cc(-c2ccccc2)n2c(SCc3ccc([N+](=O)[O-])cc3)nnc2[nH]1 | · | · | · | 5.0%[46 µM] | ·
COC(=O)C(CCSC)NC(=O)C1CCN(c2ncnc3c2nc2n3CCCCC2)CC1 (configuration not stated) | · | · | · | 1.4%[46 µM] | ·
COc1ccc(C(CNC(=O)c2ccc(S(=O)(=O)N3CCOCC3)cc2)N2CCCCC2)cc1 (configuration not stated) | ? | -2.6% | -2.1% | ? | 9.5
COc1ccc(O)c(-c2cc(-c3ccccc3[N+](=O)[O-])[nH]n2)c1 | 0.2% | 22.4µM* | -0.1% | -6.6% | -24.5
O=C1CC(N2CCOCC2)C(=O)N1c1cccc(Cl)c1 (configuration not stated) | ? | -4.4% | 0.3% | -0.9% | -1.7
COc1ccc(OC)c(-n2nnnc2SCC(=O)NCc2ccc3c(c2)OCO3)c1 | 12.6µM* | -8.6% | -2.1% | -9.2% | 15.3
Nc1cc(N)nc(SCc2cc(=O)oc3cc4c(cc23)CCC4)n1 | ? | -19.7% | -12.0% | 1.3% | 32.2
S=C(NCCSCc1ccc(Cl)cc1Cl)Nc1ccccc1 | -3.2% | -26.6% | 25.1µM* | ? | 67.7
Cc1ccc(CCc2nnc(SCC(=O)Nc3cc(Cl)ccc3Cl)n2-c2ccccc2)o1 | 25.1µM* | -4.3% | 0.6% | ? | -8.1
O=C(Cc1csc(N2CCOCC2)n1)N/N=C/c1ccc(O)c(O)c1O | 7.51µM* | · | · | 1.4%[46 µM] | ·
O=C(CSc1nc2c([nH]c3ccccc32)c(=O)n1-c1ccc(F)cc1)N1CCc2ccccc21 | · | · | · | 6.5%[46 µM] | ·
CCCC(=O)NCc1nc2cccnc2n1Cc1ccc(F)cc1 | · | · | · | 7.7%[46 µM] | ·
Cc1csc2ncc(C(=O)NCc3ccco3)c(=O)n12 | ? | ? | -3.0% | -4.6% | -100.0*
N#CC(c1ccc(Cl)nn1)c1ccccc1Cl (configuration not stated) | 3.98µM* | -12.2% | 7.8% | -7.4% | 8.5
Cc1cccc(N2CC(C(=O)OCC(=O)c3ccc(OC(=O)c4cccs4)cc3)CC2=O)c1C (configuration not stated) | -2.2% | -13.2% | -1.3% | 0.7% | -83.1*
CCOC(=O)c1ccc(N=c2ssnc2Cl)cc1 | 2µM* | · | · | · | ·
CC1CCCCN1S(=O)(=O)c1cc2c(=O)nc3ccccn3c2cc1Cl (configuration not stated) | · | · | · | -3.2%[46 µM] | ·
COc1ccc(OC)c(-n2c(-c3cc(-c4ccc(F)cc4)n[nH]3)n[nH]c2=S)c1 | -9.5% | · | -16.1% | -0.8% | -11.5
